Results published in the supplement of paper PMC10849652.
About 7,900 targets were measured; listed, in parts, are those with a hit and a random draw of the rest. About 0.6% of all pairs of compound and target were hits. Values without a mark were called inactive.

Assays:
Assay in all cases: log2 fold change, soluble protein after heating vs DMSO (PISA); higher = thermal stabilisation; K562 cells, 10 uM, 30 min; active = over 0.2 and 3.5 SD of the protein, either way, in both replicates (recomputed)
saracatinib = compound: CN1CCN(CCOc2cc(OC3CCOCC3)c3c(Nc4c(Cl)ccc5c4OCO5)ncnc3c2)CC1 [saracatinib]
Outline: (§1)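 Thermal stability values are relative to control samples and come from duplicates. They are expressed as log2 fold changes. For measurement, K562 cells (2×10^6 cells/mL) received 10 μM compound for 30 min, and aliquots were heated for 3 min over 48°C-58°C, pooled, and extracted at 4°C in PBS with 0.5% NP-40. Soluble protein, the supernatant after 21,000xg for 90 min, was quantified by TMTpro 16plex LC-MS/MS with equalised channel sums.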

sotrastaurin = compound: CN1CCN(c2nc(C3=C(c4c[nH]c5ccccc45)C(=O)NC3=O)c3ccccc3n2)CC1 [sotrastaurin]
Outline: as §1

alvocidib = compound: CN1CC[C@H](c2c(O)cc(O)c3c(=O)cc(-c4ccccc4Cl)oc23)[C@H](O)C1 [alvocidib]
Outline: as §1

Tubastatin A = compound: CN1CCc2c(c3ccccc3n2Cc2ccc(C(=O)NO)cc2)C1 [Tubastatin A]
Outline: as §1

[1] = compound: CNC(=O)C1=CC=CC=C1NC2=NC(=NC=C2Cl)NC3=C(C=C(C=C3)N4CCOCC4)OC
Outline: as §1

defactinib = compound: CNC(=O)c1ccc(Nc2ncc(C(F)(F)F)c(NCc3nccnc3N(C)S(C)(=O)=O)n2)cc1 [defactinib]
Outline: as §1

rucaparib = compound: CNCc1ccc(-c2[nH]c3cc(F)cc4c3c2CCNC4=O)cc1 [rucaparib]
Outline: as §1

[2] = compound: CNc1nc(-c2ccc3c(N)n[nH]c3c2)cc(N2C[C@@H](C(=O)NC3CCCCC3)CC[C@H]2C)n1
Outline: as §1

encorafenib = compound: COC(=O)N[C@@H](C)CNc1nccc(-c2cn(C(C)C)nc2-c2cc(Cl)cc(NS(C)(=O)=O)c2F)n1 [encorafenib]
Outline: as §1

[3] = compound: COC(=O)[C@H](CCSC)NC(=O)C1=C(C=C(C=C1)NC[C@H](CS)N)C2=CC=CC=C2
Outline: as §1

UniProt Q8N2K1, sequence (Q8N2K1 whole entry, looked up): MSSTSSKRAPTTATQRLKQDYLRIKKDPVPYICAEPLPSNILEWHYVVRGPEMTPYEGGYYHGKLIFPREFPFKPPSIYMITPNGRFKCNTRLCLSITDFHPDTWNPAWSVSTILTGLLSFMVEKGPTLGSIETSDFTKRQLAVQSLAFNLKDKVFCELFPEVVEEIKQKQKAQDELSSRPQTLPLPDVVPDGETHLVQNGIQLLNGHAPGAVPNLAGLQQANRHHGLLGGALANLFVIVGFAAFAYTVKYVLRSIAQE
UniProt Q9HAD4, sequence (Q9HAD4 whole entry, looked up): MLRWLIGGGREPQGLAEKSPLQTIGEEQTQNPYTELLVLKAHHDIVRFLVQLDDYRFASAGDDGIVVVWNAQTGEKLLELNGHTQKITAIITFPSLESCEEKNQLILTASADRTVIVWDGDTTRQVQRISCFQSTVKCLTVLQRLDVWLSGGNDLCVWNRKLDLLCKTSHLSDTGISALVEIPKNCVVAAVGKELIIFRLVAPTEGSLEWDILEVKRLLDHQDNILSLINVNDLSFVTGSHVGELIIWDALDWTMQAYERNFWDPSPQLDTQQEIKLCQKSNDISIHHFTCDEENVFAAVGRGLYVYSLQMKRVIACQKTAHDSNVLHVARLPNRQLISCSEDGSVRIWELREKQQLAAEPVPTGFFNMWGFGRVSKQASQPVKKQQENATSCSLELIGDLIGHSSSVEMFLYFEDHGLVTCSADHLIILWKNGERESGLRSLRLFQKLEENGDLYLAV
UniProt Q53S58, sequence (Q53S58 whole entry, looked up): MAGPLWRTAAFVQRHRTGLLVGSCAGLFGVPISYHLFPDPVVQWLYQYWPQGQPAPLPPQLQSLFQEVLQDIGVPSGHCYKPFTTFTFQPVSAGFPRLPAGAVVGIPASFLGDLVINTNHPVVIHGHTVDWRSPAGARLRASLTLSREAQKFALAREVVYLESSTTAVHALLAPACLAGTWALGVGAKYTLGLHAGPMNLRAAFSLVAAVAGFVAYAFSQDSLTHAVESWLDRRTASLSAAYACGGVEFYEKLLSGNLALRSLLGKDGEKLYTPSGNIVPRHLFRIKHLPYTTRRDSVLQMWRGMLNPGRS
UniProt Q9H267, sequence (Q9H267 whole entry, looked up): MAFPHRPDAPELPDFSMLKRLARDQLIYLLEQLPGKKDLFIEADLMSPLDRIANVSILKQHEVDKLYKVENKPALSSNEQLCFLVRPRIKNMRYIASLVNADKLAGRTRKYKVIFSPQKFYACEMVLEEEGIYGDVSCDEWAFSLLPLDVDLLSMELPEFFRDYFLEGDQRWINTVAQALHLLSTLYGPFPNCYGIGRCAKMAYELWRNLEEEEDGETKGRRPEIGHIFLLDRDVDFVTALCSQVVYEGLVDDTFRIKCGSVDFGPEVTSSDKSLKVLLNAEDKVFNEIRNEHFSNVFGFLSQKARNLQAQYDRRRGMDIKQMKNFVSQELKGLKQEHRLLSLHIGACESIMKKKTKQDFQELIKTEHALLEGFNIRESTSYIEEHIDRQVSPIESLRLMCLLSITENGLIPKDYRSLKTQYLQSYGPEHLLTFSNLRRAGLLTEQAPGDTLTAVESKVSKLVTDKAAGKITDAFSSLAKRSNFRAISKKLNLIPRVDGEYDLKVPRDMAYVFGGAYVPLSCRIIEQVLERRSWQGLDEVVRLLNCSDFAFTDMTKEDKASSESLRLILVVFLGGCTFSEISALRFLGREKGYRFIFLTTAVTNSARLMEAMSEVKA
UniProt Q9BZH6, sequence (Q9BZH6 whole entry, looked up): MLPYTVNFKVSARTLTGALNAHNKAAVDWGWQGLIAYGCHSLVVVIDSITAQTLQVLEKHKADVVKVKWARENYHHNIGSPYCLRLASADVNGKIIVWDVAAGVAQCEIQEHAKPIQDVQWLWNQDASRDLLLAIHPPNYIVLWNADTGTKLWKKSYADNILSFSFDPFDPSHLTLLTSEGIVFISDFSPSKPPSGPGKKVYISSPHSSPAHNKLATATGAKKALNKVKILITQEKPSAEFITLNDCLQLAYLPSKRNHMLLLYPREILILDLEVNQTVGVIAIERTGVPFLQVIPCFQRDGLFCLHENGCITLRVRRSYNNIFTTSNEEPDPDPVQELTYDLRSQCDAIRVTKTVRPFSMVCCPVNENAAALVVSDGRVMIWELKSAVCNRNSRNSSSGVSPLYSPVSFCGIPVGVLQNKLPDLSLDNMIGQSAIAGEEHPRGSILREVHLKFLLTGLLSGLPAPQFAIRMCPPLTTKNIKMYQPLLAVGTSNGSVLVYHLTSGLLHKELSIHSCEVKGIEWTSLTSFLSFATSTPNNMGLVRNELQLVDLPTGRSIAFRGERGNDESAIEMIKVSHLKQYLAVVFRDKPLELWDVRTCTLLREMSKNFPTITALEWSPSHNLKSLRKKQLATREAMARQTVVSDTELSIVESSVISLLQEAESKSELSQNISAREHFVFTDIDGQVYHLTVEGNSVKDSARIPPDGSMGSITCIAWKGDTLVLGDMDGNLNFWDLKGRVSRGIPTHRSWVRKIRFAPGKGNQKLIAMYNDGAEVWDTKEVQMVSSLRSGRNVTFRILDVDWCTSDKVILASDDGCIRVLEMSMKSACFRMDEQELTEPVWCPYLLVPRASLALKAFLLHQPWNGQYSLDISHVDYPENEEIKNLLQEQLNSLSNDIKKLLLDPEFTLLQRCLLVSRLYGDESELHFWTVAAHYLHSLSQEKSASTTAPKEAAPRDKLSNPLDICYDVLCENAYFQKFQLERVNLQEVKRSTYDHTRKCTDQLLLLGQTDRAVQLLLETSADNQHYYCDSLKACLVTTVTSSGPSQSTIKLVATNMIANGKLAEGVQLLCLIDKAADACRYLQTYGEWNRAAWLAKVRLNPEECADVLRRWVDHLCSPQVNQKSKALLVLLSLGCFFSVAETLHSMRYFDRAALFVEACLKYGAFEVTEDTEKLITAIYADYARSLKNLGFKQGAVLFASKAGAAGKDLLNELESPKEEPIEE
UniProt O75717, sequence (O75717 whole entry, looked up): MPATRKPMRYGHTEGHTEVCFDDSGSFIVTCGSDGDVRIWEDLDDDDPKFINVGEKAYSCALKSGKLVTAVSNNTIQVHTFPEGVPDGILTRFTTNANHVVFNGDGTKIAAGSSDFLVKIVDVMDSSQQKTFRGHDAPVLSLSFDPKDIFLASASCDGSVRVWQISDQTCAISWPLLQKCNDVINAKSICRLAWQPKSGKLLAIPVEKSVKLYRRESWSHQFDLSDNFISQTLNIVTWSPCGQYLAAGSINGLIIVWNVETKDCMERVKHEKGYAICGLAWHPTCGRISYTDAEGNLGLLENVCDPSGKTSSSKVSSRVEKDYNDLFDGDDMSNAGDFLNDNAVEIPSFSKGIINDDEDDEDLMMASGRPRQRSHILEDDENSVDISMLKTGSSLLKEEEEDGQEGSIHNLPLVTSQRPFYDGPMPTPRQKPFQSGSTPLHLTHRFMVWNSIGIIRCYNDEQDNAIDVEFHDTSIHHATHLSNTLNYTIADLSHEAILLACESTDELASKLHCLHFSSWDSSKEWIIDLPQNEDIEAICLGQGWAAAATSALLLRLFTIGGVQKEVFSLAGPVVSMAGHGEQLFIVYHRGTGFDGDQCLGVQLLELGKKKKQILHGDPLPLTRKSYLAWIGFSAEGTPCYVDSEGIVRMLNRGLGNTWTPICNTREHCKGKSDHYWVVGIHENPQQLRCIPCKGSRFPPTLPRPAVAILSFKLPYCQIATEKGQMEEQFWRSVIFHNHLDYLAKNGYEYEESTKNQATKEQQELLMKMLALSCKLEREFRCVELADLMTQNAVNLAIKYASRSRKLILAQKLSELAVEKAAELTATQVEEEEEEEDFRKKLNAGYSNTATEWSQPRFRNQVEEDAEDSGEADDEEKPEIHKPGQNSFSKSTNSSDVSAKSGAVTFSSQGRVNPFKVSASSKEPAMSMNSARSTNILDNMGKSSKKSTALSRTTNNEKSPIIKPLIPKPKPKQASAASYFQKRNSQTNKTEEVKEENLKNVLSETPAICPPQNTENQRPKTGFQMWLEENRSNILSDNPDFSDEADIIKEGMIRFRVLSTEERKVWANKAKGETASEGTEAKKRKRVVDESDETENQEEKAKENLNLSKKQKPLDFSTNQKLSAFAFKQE
UniProt P43897, sequence (P43897 whole entry, looked up): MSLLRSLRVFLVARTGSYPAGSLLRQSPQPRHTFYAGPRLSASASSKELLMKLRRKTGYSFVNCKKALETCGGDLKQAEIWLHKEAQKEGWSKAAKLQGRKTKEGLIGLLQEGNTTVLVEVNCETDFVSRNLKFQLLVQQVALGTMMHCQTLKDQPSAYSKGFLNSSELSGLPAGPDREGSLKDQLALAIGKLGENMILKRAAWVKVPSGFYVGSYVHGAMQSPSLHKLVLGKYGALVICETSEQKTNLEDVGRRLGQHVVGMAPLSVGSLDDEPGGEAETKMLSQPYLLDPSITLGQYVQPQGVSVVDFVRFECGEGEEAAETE
UniProt O43617, sequence (O43617 whole entry, looked up): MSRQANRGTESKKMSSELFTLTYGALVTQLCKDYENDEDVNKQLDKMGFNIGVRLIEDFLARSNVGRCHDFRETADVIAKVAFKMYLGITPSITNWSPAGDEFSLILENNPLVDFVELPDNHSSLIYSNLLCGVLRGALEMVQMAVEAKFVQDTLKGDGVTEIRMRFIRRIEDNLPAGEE
UniProt A5PLN9, sequence (A5PLN9 whole entry, looked up): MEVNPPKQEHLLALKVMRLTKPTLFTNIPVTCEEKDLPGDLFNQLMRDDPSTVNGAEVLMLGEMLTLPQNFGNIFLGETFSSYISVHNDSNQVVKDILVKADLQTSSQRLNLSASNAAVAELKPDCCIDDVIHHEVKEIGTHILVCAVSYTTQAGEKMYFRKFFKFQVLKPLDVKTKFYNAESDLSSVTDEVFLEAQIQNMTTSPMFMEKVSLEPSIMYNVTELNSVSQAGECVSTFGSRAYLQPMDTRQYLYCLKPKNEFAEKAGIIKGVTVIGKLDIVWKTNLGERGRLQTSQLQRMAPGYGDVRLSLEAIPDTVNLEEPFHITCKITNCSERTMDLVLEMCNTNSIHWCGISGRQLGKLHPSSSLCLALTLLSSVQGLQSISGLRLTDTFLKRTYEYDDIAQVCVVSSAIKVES
UniProt Q8N4H5, sequence (Q8N4H5 whole entry, looked up): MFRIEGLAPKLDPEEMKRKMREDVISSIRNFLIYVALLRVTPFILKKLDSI

Target | log2 fold change (saracatinib) | log2 fold change (sotrastaurin) | log2 fold change (alvocidib) | log2 fold change (Tubastatin A) | log2 fold change [1] | log2 fold change (defactinib) | log2 fold change (rucaparib) | log2 fold change [2] | log2 fold change (encorafenib) | log2 fold change [3]
WDR46 (UniProt O15213) | -0.095 | 0.003 | 0.387 | 0.101 | 0.101 | 0.39 | 0.289 | 0.084 | 0.128 | -0.015
TUT4 (UniProt Q5TAX3) | -0.089 | 0.003 | 0.112 | 0.073 | -0.075 | -0.095 | -0.001 | -0.008 | -0.144 | 0.082
TMEM177 (UniProt Q53S58) | 0.078 | 0.014 | 0.031 | 0.08 | 0.005 | -0.046 | 0.009 | -0.003 | -0.02 | 0.024
TMEM164 (UniProt Q5U3C3) | -0.13 | 0.197 | 0.025 | 0.012 | 0.033 | 0.06 | -0.233 | 0.061 | 0.211 | -0.003
UBAP2L isoform 1 (UniProt Q14157) | -0.001 | 0.063 | -0.092 | -0.016 | 0.038 | -0.02 | -0.017 | -0.073 | -0.014 | -0.015
UBA1 (UniProt P22314) | -0.048 | -0.17 | -0.127 | -0.052 | 0.015 | -0.058 | -0.019 | 0.055 | 0.149 | -0.057
TMEM87B (UniProt Q96K49) | -0.072 | 0.013 | -0.046 | -0.099 | -0.019 | 0.044 | -0.016 | -0.123 | 0.03 | 0.149
UBE2J2 isoform 3 (UniProt Q8N2K1) | 0.07 | 0.044 | -0.226 | 0.091 | -0.114 | -0.061 | 0.081 | 0.055 | 0.014 | -0.053
TRAPPC3 (UniProt O43617) | 0.063 | 0.001 | -0.071 | -0.026 | 0 | -0.072 | -0.056 | -0.014 | 0.015 | 0.013
TRAPPC13 isoform 5 (UniProt A5PLN9) | 0.045 | -0.061 | -0.029 | 0.026 | 0.04 | -0.051 | 0.072 | -0.045 | 0.217 | -0.099
XPNPEP3 (UniProt Q9NQH7) | 0.022 | -0.017 | -0.029 | -0.021 | 0 | -0.033 | -0.018 | -0.035 | -0.005 | 0.038
TRAPPC11 (UniProt Q7Z392) | -0.043 | -0.041 | -0.085 | 0 | -0.028 | -0.075 | 0.051 | -0.027 | 0.035 | -0.031
UBXN10 (UniProt Q96LJ8) | 0.111 | 0.122 | -0.021 | 0.036 | -0.152 | 0.254 | -0.05 | -0.049 | -0.074 | 0.014
WDR11 (UniProt Q9BZH6) | -0.079 | 0.059 | 0.06 | -0.029 | -0.021 | 0.016 | -0.382 (active) | -0.052 | -0.034 | 0.017
TOP2A isoform 4 (UniProt P11388) | -0.168 | 0.006 | 0.261 | 0.103 | 0.102 | 0.438 | 0.434 | 0.273 | 0.288 | -0.086
TMEM161B (UniProt Q8NDZ6) | 0.048 | 0.037 | -0.037 | -0.007 | -0.043 | -0.061 | 0.013 | -0.049 | -0.023 | -0.05
XIAP (UniProt P98170) | -0.149 | -0.119 | -0.108 | 0.002 | -0.033 | -0.12 | 0.107 | -0.075 | 0.081 | 0.033
TSFM (UniProt P43897) | 0.057 | -0.157 | -0.132 | 0.063 | 0.021 | -0.166 | -0.001 | -0.073 | 0.167 | -0.082
WBP4 (UniProt O75554) | 0.113 | 0.012 | -0.032 | -0.02 | -0.015 | 0.012 | -0.031 | -0.019 | -0.046 | 0.045
TRMT2A (UniProt Q8IZ69) | -0.011 | -0.076 | -0.045 | -0.005 | -0.049 | -0.031 | 0.084 | 0.094 | 0.056 | -0.094
WDHD1 (UniProt O75717) | -0.027 | -0.067 | -0.135 | 0.079 | 0.075 | -0.201 | -0.06 | 0 | 0.119 | -0.022
WRB (UniProt O00258) | -0.007 | 0.075 | 0.034 | -0.051 | -0.048 | 0.073 | -0.003 | -0.014 | -0.057 | 0.023
WDR41 (UniProt Q9HAD4) | 0.071 | -0.037 | -0.014 | -0.054 | -0.046 | -0.007 | 0.015 | -0.031 | 0.008 | 0.036
WDR61 (UniProt Q9GZS3) | -0.011 | 0.064 | -0.051 | -0.011 | -0.005 | -0.012 | -0.012 | -0.007 | -0.028 | 0.031
TOMM5 isoform 2 (UniProt Q8N4H5) | -0.033 | 0.064 | 0.012 | 0.027 | 0.059 | 0.01 | -0.033 | -0.031 | -0.036 | 0.049
TRAM1 (UniProt Q15629) | -0.007 | -0.025 | -0.02 | -0.052 | -0.208 | -0.029 | -0.132 | 0 | 0.179 | -0.052
TP53BP1 isoform 2 (UniProt Q12888) | 0.01 | -0.112 | -0.081 | 0.116 | 0.061 | -0.073 | 0.025 | -0.022 | 0.059 | 0.036
UBAP2L isoform 5 (UniProt Q14157) | 0.017 | 0.013 | 0.038 | -0.006 | -0.096 | 0.009 | 0.018 | -0.006 | -0.018 | 0.015
VPS33B (UniProt Q9H267) | -0.088 | -0.117 | -0.008 | 0.039 | -0.071 | -0.078 | 0.196 | 0.052 | 0.111 | -0.058
